This is an account of results in PubChem BioAssay AID1986 (Sanford-Burnham Center for Chemical Genomics, 2009).

This assay is described as follows: inhibitors of HIV fusion peptide binding, primary screen, biochemical, uHTS, fluorescence dequenching (AID 1986). The conditions noted are these: cell-free peptide binding, 30 min, stronger effect = higher value.
Setting [1] is: measured here: repeat confirmation average inhibition, at 18.6 µM.

Among all 290,000 compounds or so, about 890 (0.31%) were called active. This is one part of a sample in which actives are shown more often than they occur. No stated cut-off is given here; in the data, active means inhibition mostly above about 52% (no sharp cut-off); inactive means mostly below about 76%.

By inhibition is commonly meant the relative decrease from the control value, in per cent.

Turning to `CCOC(=O)c1ccc(N=Nc2c(C)c(C#N)c(O)[nH]c2=O)cc1`, the inhibition (at 20 µM) was 4.3% (inactive).
On to `COC(=O)c1cc2ccccc2c(-c2c(OC)c(C(=O)OC)cc3ccccc23)c1OC`, for which the inhibition (at 20 µM) is -0.9% (inactive).
Take `CC1CC(=O)c2c(cc3c(-c4c(O)cc(O)c5c(O)c6c(cc45)OC(C)CC6=O)c(O)cc(O)c3c2O)O1` (centres undefined): the inhibition (at 20 µM) is 56.7% (active).
Turning to `CCN1CC=C2C(C#N)=C(N)C(C#N)(C#N)C(c3cc(Cl)ccc3Cl)C2C1` (centres undefined), the inhibition (at 20 µM) is 2.6% (inactive).
Same read-out and setting: as for `CCOC(=O)/C(=C\C=C1/Sc2ccccc2N1CC)C(C)=O`, the figure is 150% (inactive); as for `O=C(O)CN1C(=O)/C(=C\c2ccccc2OCc2ccc(Cl)cc2)SC1=S`, 45.9% (inactive); as for `CN(C)CCN(C(=O)/C=C/c1cccs1)c1nc2c(F)cc(F)cc2s1`, 56.7% (active).
The same measure, in the same setting: the result for `Cc1sccc1C1C(C#N)=C(N)SC(N)=C1C#N` reads 32.9% (inactive); that for `O=C(O)C(Cc1ccccc1)N1C(=O)CCC1=O` (centres undefined), -1.2% (inactive).
For the compound `Cc1ccc(NC(=O)Cn2cnc3sc(C(=O)NCc4ccco4)c(C)c3c2=O)cc1Cl`, the inhibition (at 20 µM) is -1.5% (inactive).
`Clc1ccc(Cn2cc(/C=N/n3cnnc3)c3ccccc32)c(Cl)c1`: for the setting “at 20 µM”, the inhibition is -3% (inactive).
As for `N/C(=N\NC(=O)c1cccs1)c1cc2ccccc2oc1=O`, the inhibition (at 20 µM) is 1.8% (inactive).
For `O=C(CCN1C(=O)/C(=C\c2ccco2)SC1=S)Nc1ccc(C(=O)O)c(O)c1`, the inhibition (at 20 µM) is 75.4% (active).
As for `O=C1N/C(=N\S(=O)(=O)Cc2ccccc2)S/C1=C/c1cc([N+](=O)[O-])ccc1O`, the inhibition (at 20 µM) was 69.6% (active).
Still for that read-out and setting: the result for `CC(C)OC(=O)c1cccc2c1C(=O)c1ccccc1-2` reads -0.7% (inactive).
With `CC1(C)CCCC2=C1CC1C(=O)N(Cc3cccnc3)C(=O)C1C2` (centres undefined), the inhibition (at 20 µM) was 1.5% (inactive).
As for `CC(=C\c1ccccc1)/C=C1/SC(=S)N(CCC(=O)O)C1=O`, where the note is “at 20 µM”, the inhibition was 26.1% (inactive).
Consider `O=C(CNC(=O)c1ccccc1Br)N/N=C/c1cccnc1`, for which the inhibition (at 20 µM) is 0.5% (inactive).
For the compound `CCN(CC)c1ccc(/C=C2/SC(=O)N(C(C)C)C2=O)o1`, under “at 20 µM”, the inhibition was 2.5% (inactive).
For the compound `COc1ccccc1N1C(=O)C2C(C(=O)c3ccccc3)=NN(c3ccc(Br)cc3)C2C1=O` (centres undefined), the inhibition (at 20 µM) is 54.9% (active) and the inhibition under setting [1] turned out to be 55%.
In the case of `O=C1/C(=C/c2cccs2)CCC/C1=C\c1cccs1`, the inhibition (at 20 µM) is 31.9% (inactive).
For `COc1cccc(-c2noc(CCCC(=O)Nc3ccc(C(N)=O)cc3)n2)c1`, the inhibition (at 20 µM) was 0.5% (inactive).
Take `Cc1c(NC(=O)COC(=O)/C=C/c2ccc(Cl)cc2)c(=O)n(-c2ccccc2)n1C`: where the note is “at 20 µM”, the inhibition is -0.5% (inactive).
Same read-out and setting: the result for `CC(C)(C)c1ccc(C(=O)Nc2sc3c(c2C(=O)O)CCC3)cc1` reads 50.9% (active).
As to `COc1ccc(S(=O)(=O)/N=C2/NC(=O)/C(=C/c3ccco3)S2)cc1`, the inhibition is 70.3% (inactive) (at 20 µM) and 9.9% under setting [1].
Consider `Cc1ccccc1C1=N/C(=C/c2cccs2)C(=O)O1`, for which the inhibition (at 20 µM) is 4.6% (inactive).
For `Cc1c(C(=O)Nc2ccccc2)cn2c(nc3ccccc32)c1C#N`, the inhibition (at 20 µM) was 3.1% (inactive).
For `CCCn1cc(CN2CCC(Cc3cccc(F)c3)(C(=O)OCC)CC2)c(C)n1`, where the note is “at 20 µM”, the inhibition is -3.2% (inactive).
In the case of `COC(=O)c1nn(-c2ccccc2)c(Sc2ccc(OC)cc2)c1/C=N/O`, the inhibition (at 20 µM) is 2.7% (inactive).
Regarding `CC(C)(C)OC(=O)N1CCC(c2cc(=O)n3[nH]c(-c4ccc(Cl)cc4)cc3n2)CC1`, the inhibition (at 20 µM) was -1.3% (inactive).
`COc1cc(COCC(O)CN2CCOCC2)cc(OC)c1OC` (centres undefined): the inhibition (at 20 µM) is -2.1% (inactive).
Take `O=C(Nc1cccc(Oc2ccc(C(=O)O)c(C(=O)O)c2)c1)c1ccc(-c2ccccc2)cc1`: the inhibition (at 20 µM) is 75.5% (active).
On to `CC1CCCN(Cc2c(O)ccc3c2O/C(=C\c2ccco2)C3=O)C1` (centres undefined), for which, where the note is “at 20 µM”, the inhibition is 35.5% (inactive).
With `C=CCn1c(C)c(/C=C/c2cc[n+](C)cc2)c2ccccc21`, the inhibition (at 20 µM) is 103% (active) and the inhibition under setting [1] worked out at 81%.
For the compound `O=C(O)c1ccc(-n2ncc3c2/C(=C/c2cccc([N+](=O)[O-])c2)CC3)cc1`, the inhibition (at 20 µM) was 66.7% (active).
Turning to `COC(=O)CN1C(=S)N(c2ccc(OC)cc2)C(=O)/C1=C/c1ccc(OC)cc1`, the inhibition (at 20 µM) is -1.4% (inactive).
As to `CCN1CCN(Cc2c(O)ccc3c2O/C(=C\C=C\c2ccccc2OC)C3=O)CC1`, the inhibition (at 20 µM) is 149% (inactive).
Regarding `C=CCNCCCCOc1ccccc1-c1ccccc1`, the inhibition (at 20 µM) is -2% (inactive).
As for `CN1CC=C2C(C#N)=C(N)C(C#N)(C#N)C(CCc3ccccc3)C2C1` (centres undefined), the inhibition (at 20 µM) was 64.6% (inactive) and the inhibition under setting [1] was 14.6%.
On to `Cc1cc(C)c2nc(-c3ccccn3)cc(C(=O)Nc3ccc(S(=O)(=O)Nc4onc(C)c4C)cc3)c2c1`, for which, under “at 20 µM”, the inhibition is 70.5% (active).
Same read-out and setting: as for `CC(C)(C)n1nc2c(c1NC(=O)Cc1cccc3ccccc13)CS(=O)C2` (centres undefined), the figure is -1.8% (inactive).
With `COc1cc(/C=C2/C(=O)NN(c3cccc(Cl)c3)C2=O)cc(Br)c1O`, the inhibition by setting is: (at 20 µM) 102% (active); under setting [1], 95.1%.
Take `CCn1cc(C(=O)NCCc2ccccc2C)c(=O)c2ccc(C)nc21`: the inhibition (at 20 µM) is -1.3% (inactive).
As for `O=C1NC(=S)S/C1=C\c1ccc(SCc2ccco2)o1`, where the note is “at 20 µM”, the inhibition was 53.5% (active).
On the same count and under the same terms, as for `O=C(N/N=C/c1ccncc1)c1cc(C2CC2)nc2ccccc12`, the figure is -0.8% (inactive).
For `CCOC(=O)C1CCN(C(=O)Nc2ccc3nc(C)c(C)nc3c2)CC1`, the inhibition (at 20 µM) is 0.1% (inactive).
Consider `O=C(O)c1cc(-c2ccc(/C=c3\sc4nc5ccc(Br)cc5n4c3=O)o2)ccc1Cl`, for which, where the note is “at 20 µM”, the inhibition was 68.1% (active).
Still for that read-out and setting: as for `C/C(=N\NC(=O)c1c[nH]c2ccccc12)c1ccc(C)o1`, the figure is 0.2% (inactive).
As to `CCSc1nnc(-c2cccs2)o1`, the inhibition (at 20 µM) was 1.8% (inactive).
With `CCCCN(CCCC)C(=O)c1cc2ccccc2c(=O)o1`, where the note is “at 20 µM”, the inhibition was -1.7% (inactive).
`O=C(NCC1CCCO1)c1ccc(CNS(=O)(=O)c2cccc(Cl)c2)cc1` (centres undefined): for the setting “at 20 µM”, the inhibition is -0.3% (inactive).
The same measure, in the same setting: as for `CC(C)CSC1=NSC2=NC(=O)/C(=C\c3ccccc3)C(=N)N12`, the figure is 46.5% (inactive); as for `O=C(NCCCc1ccccc1)[C@@H]1Cc2ccccc2CN1`, -0.5% (inactive); as for `CCCCc1nc2cc(C(=O)N3CCNC(=O)C3)ccc2o1`, 0.8% (inactive).
For `CC(C)Cc1nc(S(=O)(=O)c2ccc(Cl)cc2)c(N2CCOCC2)o1`, the inhibition (at 20 µM) is 1.2% (inactive).
Same read-out and setting: the result for `CCS(=O)(=O)C1=NN2C(=N)/C(=C\c3ccc(OS(=O)(=O)c4ccccc4)cc3)C(=O)N=C2S1` reads 39.1% (inactive); that for `Cc1ccc(S(=O)(=O)CCSc2cccc(C(=O)O)c2)cc1`, 0.9% (inactive).
For the compound `CC(C)C(=O)Nc1ccc([N+](=O)[O-])cc1Br`, the inhibition (at 20 µM) was 1.2% (inactive).
Same read-out and setting: as for `Cc1ccc(-c2csc(NC(=O)c3ccco3)n2)cc1C`, the figure is 2% (inactive).
Same read-out and setting: as for `CN(C)/C=C/C(=O)c1ccc(S(=O)(=O)c2ccccc2)cc1`, the figure is 2.7% (inactive); as for `O=C(Nc1cccc(C(=O)N2CCCCC2)c1)c1ccccc1Br`, -1.4% (inactive).
Regarding `CSc1nc2ccccc2n1CC(=O)Nc1ccc(C)c(C)c1`, the inhibition (at 20 µM) is 0.9% (inactive).
As for `CCOC(=O)CC1C(=O)NCCN1c1nc2ccc(C)cn2c(=O)c1/C=C1\SC(=S)N(CC(C)C)C1=O` (centres undefined), the inhibition is, setting by setting: (at 20 µM) 109% (active); under setting [1], 147%.
For `O=C(O)CN1C(=O)/C(=C\c2cc([N+](=O)[O-])ccc2OCc2ccccc2Cl)SC1=S`, the inhibition (at 20 µM) was 68.9% (active).
`O=C(Nc1nnc(C2CC2)s1)C1COc2ccccc2O1` (centres undefined): where the note is “at 20 µM”, the inhibition is -2.5% (inactive).
The same measure, in the same setting: as for `CCOC(=O)c1c(/N=C/C2=C(O)CCCC2=O)sc2c1CCCC2`, the figure is -0.2% (inactive); as for `CN1C(=S)N(c2cccnc2)C(=O)/C1=C\c1ccc(N(C)C)cc1`, 6.7% (inactive).
In the case of `COc1ccc(C(=O)Nc2ccnn2C2CCN(C(=O)c3cnsn3)CC2)cc1`, the inhibition (at 20 µM) was -1.2% (inactive).
For the compound `COc1ccc(OC)c(C2Nc3c(Cl)ccc(C(=O)O)c3C3C=CCC32)c1` (centres undefined), the inhibition (at 20 µM) was 38.2% (inactive).
The same measure, in the same setting: the result for `Cc1ccc(S(=O)(=O)c2cc3c(=O)n4ccccc4nc3n(CCc3ccccc3)c2=N)cc1` reads 25% (inactive); that for `COc1ccc2c(c1)c(C(=O)N/N=C/c1cccc(Br)c1)c(C)n2C`, 0.5% (inactive).
For `O=C(N=Nc1c(O)[nH]c2ccccc12)c1ccc(CN2CCOCC2)cc1`, the inhibition (at 20 µM) is -1.7% (inactive).
For `COc1ccc(OC)c(-c2c3cc(O)c(=O)cc-3oc3cc(O)c(O)cc23)c1`, the inhibition (at 20 µM) was 122% (active).
Consider `COc1ccc(CC(=O)Nc2c3c(nn2-c2cccc(Cl)c2)CS(=O)(=O)C3)cc1`, for which the inhibition (at 20 µM) was -2% (inactive).
Same read-out and setting: as for `COc1cc2c(cc1O)CC[n+]1cc3c(OC)c(OC)ccc3cc1-2`, the figure is 0.6% (inactive); as for `O=C1/C(=C/c2ccco2)Oc2c1ccc(O)c2CN1CCCCC1`, 58.1% (active).
As to `O=C1/C(=C/c2ccc(N3CCCC3)cc2)NC(=S)N1C1CC1`, the inhibition reads like this: (at 20 µM) 65.9% (active); under setting [1], 83.2%.
In the case of `O=C(O)C(Cc1ccccc1)N1C(=O)/C(=C/c2cccs2)SC1=S` (centres undefined), the inhibition (at 20 µM) was 17.7% (inactive).
In the case of `N#Cc1c(N)oc(-c2ccco2)c1-c1ccco1`, the inhibition (at 20 µM) is 2.6% (inactive).
For the compound `CCOc1ccc2nc(NC(=O)CSc3ccccc3)sc2c1`, the inhibition (at 20 µM) was 2.6% (inactive).
Turning to `O=Cc1ccc(-c2nc3ccccc3s2)o1`, the inhibition (at 20 µM) was 1.2% (inactive).
As for `CC1C/C(=C/c2ccncc2)C(=O)/C(=C/c2ccncc2)C1` (centres undefined), the inhibition (at 20 µM) is 1.9% (inactive).
In the case of `COc1ccc(C(=O)/C(C#N)=N/Nc2cccc([N+](=O)[O-])c2)cc1`, the inhibition (at 20 µM) is 20.6% (inactive).
`Cc1cc(/C=C2/C(=N)N3C(=NC2=O)SN=C3S(C)(=O)=O)c(C)n1-c1ccc(F)cc1`: the inhibition by setting is: (at 20 µM) 75.8% (inactive); under setting [1], 45.6%.
As for `Cc1c(C(=O)NN)sc(=S)n1C`, where the note is “at 20 µM”, the inhibition is -1.3% (inactive).
Turning to `COc1ccc(/C=N/NC(=O)c2cccc([N+](=O)[O-])c2)cc1OC(=O)c1ccc(C)cc1`, where the note is “at 20 µM”, the inhibition is -0.7% (inactive).
As to `CCCN1C(=O)/C(=C/c2c(N3CCNC(=O)C3CC(=O)OC)nc3c(C)cccn3c2=O)SC1=S` (centres undefined), the inhibition (at 20 µM) is 148% (inactive).
Regarding `Cc1cc(C)n2nc(C(F)(F)F)c(-c3ccccc3)c2n1`, the inhibition (at 20 µM) is 0.5% (inactive).
For the compound `O=C(NC(Cc1ccccc1)C(=O)O)/C(=C\c1ccc(F)cc1)NC(=O)c1ccccc1` (centres undefined), under “at 20 µM”, the inhibition was 12.8% (inactive).
Still for that read-out and setting: as for `CC1=CC2=NC(=O)/C(=C\c3cc(C)n(-c4cccc(Cl)c4)c3C)C(=N)N2O1`, the figure is 0.2% (inactive); as for `COc1cc(/C=N/NC(=S)NCCN2CCOCC2)cc(OC)c1OC`, -0.8% (inactive).
